GRP78 ERSR act = induces the endoplasmic reticulum stress response in human glioma cells; Potency, µM, inactives show at the highest dose activation, hits mostly activators; 0.02% of 420,000 active; U87-MG GRP78 promoter luciferase reporter, 16 h; note: series mostly up to about 76 µM; % of control where 0% means no effect; nearly all actives have a fitted effect of over 35% in size
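Stably transfected U87-MG human glioma cells carrying a GRP78-based luminescent sensor were seeded at 1000 cells/well, pin-dosed with compounds and incubated 16 h. Luciferase reagent was then added, and end-point luminescence was read after 10 min at room temperature.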
TDP-43 yeast inh = inhibitors of TDP-43 toxicity in yeast; TDP-43 expressing yeast growth rescue, BacTiter-Glo, 24 h; 1.8% of 410,000 active; Potency, µM (titrated, usually from 46.1 µM), inactives show at the highest dose growth rescue (activation), usual class: activators; AID 652104; note: % of control where 0% means no effect; nearly all actives have a fitted effect of over 50% in size
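Cell-based yeast growth screen: TDP-43 expression induced in galactose, inoculum OD600=0.02 after raffinose pregrowth to mid-log. Read-out BacTiter-Glo luminescence at 24 hr, 30 deg C; inhibition of toxicity seen as signal increase.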
Abeta rescue = compounds reversing amyloid beta toxicity in yeast. yeast expressing A-beta42, growth rescue, OD600, 48 h; response scale: 0% DMSO, 100% iron-clioquinol control. Potency, µM (doses to about 46.1 µM), usual class: activators. 0.063% of 410,000 active. AID 1347071; note: nearly all actives have a fitted effect of over 55% in size
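Yeast A-beta toxicity model in growth medium with pinned compounds, 48 h at 30 C; growth read as absorbance at 600 nm. Normalized to FeCl3/clioquinol equimolar mix (positive) and DMSO (negative).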
MBNL1 CUG block = blocks human MBNL1 binding to CUG repeat RNA; Q9NR56; TR-FRET MBNL1-His/biotin-(CUG)12 binding, 665/545 ratio; Potency, µM (series often up to 57.5 µM), inactives show at the highest dose activity change, negative = inhibition, actives largely listed as inhibitors; 0.036% of 280,000 active; active = well fitted inhibition curve with a large enough effect in the signal ratio, with a control signal flat, not every such curve was filed as active; inconclusive = small, poorly fitted or top-dose-only effect, or effect the other way, or a change in a side signal; inactive = no such curve, though single readings can be large or run the other way; the % refers to the signal ratio; note: % is set by controls: 0 for no effect and ±100 for the full control effect
Target sequence (Q9NR56 whole entry, looked up): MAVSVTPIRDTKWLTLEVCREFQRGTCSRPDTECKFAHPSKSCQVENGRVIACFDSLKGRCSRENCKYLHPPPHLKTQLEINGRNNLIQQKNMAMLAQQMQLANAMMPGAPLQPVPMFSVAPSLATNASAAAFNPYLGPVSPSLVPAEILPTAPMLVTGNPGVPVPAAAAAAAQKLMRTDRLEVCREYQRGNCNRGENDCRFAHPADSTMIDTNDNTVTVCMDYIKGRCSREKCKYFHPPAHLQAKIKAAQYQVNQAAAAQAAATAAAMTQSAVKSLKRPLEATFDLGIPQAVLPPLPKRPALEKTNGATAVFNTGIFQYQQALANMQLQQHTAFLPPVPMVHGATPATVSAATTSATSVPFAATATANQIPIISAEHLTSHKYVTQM
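Ratiometric TR-FRET (665 over 545 nm, excitation 340 nm) tracks disruption of MBNL1-His/biotin-(CUG)12 complex after 60 min at room temperature, with compounds at 92 nM to 58 uM final.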
FUS yeast rescue = rescues growth of FUS-expressing yeast; S. cerevisiae FUS-expressing, growth rescue, OD600, 24 h; 0.24% of 390,000 active; Potency, µM (titrated, usually from 76.6 µM), usual class: activators; AID 1347120;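 note: plate controls were DMSO vehicle for no effect and reference control for full effect; nearly all actives have a fitted effect of over 55% in size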
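Yeast expressing FUS under galactose induction, OD 0.005 in 2% galactose medium; compounds in a dilution series, 24 h at 30C. Growth rescue by absorbance at 600 nm; CP55940 positive control, DMSO negative.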
aSyn rescue = inhibitors of alpha-synuclein toxicity in yeast | Yeast expressing alpha-synuclein, growth rescue, BacTiter-Glo, 24 h | Potency, µM (titrated, usually from 46.1 µM), without a hit: at the highest dose growth rescue (activation), most hits filed as activators | 0.14% of 370,000 active; note: % of control where 0% means no effect; nearly all actives have a fitted effect of over 65% in size
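Screening used galactose-induced yeast with toxic alpha-synuclein levels, exposed to compound for 24 hr at 30 deg C. Cell growth, read with BacTiter-Glo luminescence, gave the measured signal.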
The depositor's hits bear a star; i = inactive; u = inconclusive; x = no result shown; [ ] = remark or other dose. Rows were chosen to be rich in hits. Some 2% of all compounds tested hit in one or more screens of this group. Unless noted, calls come from the whole dose curve; as a rule, active = well fitted curve in the direction sought with a large enough effect; inconclusive = small, poorly fitted or top-dose-only effect, or another doubt; inactive = no such curve, though single readings can be large; an effect the other way counts as inactive or inconclusive. Potency is the fitted concentration of half-maximal effect.

SMILES | GRP78 ERSR act | TDP-43 yeast inh | Abeta rescue | MBNL1 CUG block | FUS yeast rescue | aSyn rescue
O=C(c1c[nH]c(C(=O)C(Cl)(Cl)Cl)c1)c1ccccc1F | -3.2% | 10µM* | i | -6.2% | i | -2.8%
CCOC(=O)[C@H](CCc1ccccc1)N[C@@H](C)C(=O)N(CC(=O)O)C1Cc2ccccc2C1 | -0.5% | x | x | x | x | x
C=CCC[C@H](Cc1ccc(F)cc1)C(=O)OC[C@H](Cc1c[nH]c2ccccc12)NC(=O)[C@@H](CC=C)CC(=O)N(CCO)Cc1ccccc1 | 0.4% | 12.9% | i | x | 15.8µM* | 1.8%
COc1ccc2cc(CNC3CCS(=O)(=O)C3)c(-c3ccc(OC)c(OC)c3)nc2c1 (configuration not stated) | -6.2% | x | x | x | x | x
O=C1c2ccccc2C(=O)N1CCCc1c[nH]c2ccc(Cl)cc12 | 2.1% | 10µM* | i | 1.7% | x | 5.2%
Cc1nc(-c2ccc(Br)cc2)ccc1C(=O)O | -1.8% | 15.8µM* | i | -6.1% | x | -8.7%
O=C1c2sccc2-c2cccc3cccc1c23 | -1.1% | -51.9% | i | x | i | u
COc1cccc(NC(=O)COc2ccccc2C(=O)Nc2ccccc2)c1 | x | x | x | x | x | 0.9%
Cc1ccc(NC2=C(Cl)C(=O)OC2OC(=O)c2ccc(C)cc2)cc1 (configuration not stated) | -8.1% | 12.6µM* | i | -4.7% | i | -0.1%
CCc1c(C)sc(NC(=O)C2CC(c3c(F)cccc3Cl)=NO2)c1C#N (configuration not stated) | 7.7% | 20µM* | i | -2.3% | i | 0.2%
CCCS(=O)(=O)NCc1c(C)ncc2c1CCN(C(=O)c1ccc(Cl)cc1)C2 | 0.0% | x | x | x | x | x
CCn1c(-c2ccccc2F)nc2cc(NC(C)=O)cc(C(=O)N(C)Cc3ccccn3)c21 | -4.5% | x | x | x | x | x
Cc1cc(C)c(NC(=O)COC(=O)C2CCC2)c(Cl)c1 | -1.9% | 17.4% | i | 3.5% | i | -6.0%
CC(C)(C)c1csc(NC(=O)Cc2cccs2)n1 | 2.9% | u | i | -1.0% | i | -22.0%
CCC(C)NC(=O)c1c(N)n(/N=C/c2cccnc2)c2nc3ccccc3nc12 (configuration not stated) | 0.4% | 14.1µM* | i | -5.2% | i | 4.2%
COc1ccc(-c2nc3ccc(Cl)cn3c2Cc2cccc(Cl)c2)cc1OC | 0.0% | 35.5µM* | i | x | i | 3.2%
O=C1CCCCN1CCC(=O)N1CCOc2ccc(C(O)C3CCCCC3)cc2C1 (configuration not stated) | -0.7% | x | x | x | x | x
COc1ccc(C(=O)O/N=C(\N)c2ccccc2Cl)cc1OC | 10.8% | u | i | -0.2% | i | -15.3%
CC(c1ccc(NC(=O)OC(C)(C)C)cc1)c1cn(C)c2ccccc12 (configuration not stated) | x | x | x | x | i | x
Fc1ccc(N/N=C2/CC(c3ccccc3)Oc3ccccc32)c(F)c1 (configuration not stated) | 8.0% | 17.3% | i | x | x | 16.4%
CN(C)c1ccc(-c2nc3ncc(Cl)cc3[nH]2)cc1 | x | x | x | x | i | x
Cn1c(/C=C/c2ccc(Br)cc2)c([N+](=O)[O-])c(=O)n(C)c1=O | -8.1% | 20µM* | i | 4.5% | i | 0.0%
O=c1c2ccccc2nnn1CSc1ccccc1 | -1.6% | 16.5% | i | 6.1% | i | 4.2%
S=C(NCCSCc1ccc(Cl)c(Cl)c1)Nc1ccccc1 | -2.0% | 11.2µM* | i | x | i | 9.2%
Cc1ccc(C(=O)Nc2nc(-c3ccccn3)cs2)s1 | -2.8% | u | u | x | i | 3.55µM*
SMILES | GRP78 ERSR act | TDP-43 yeast inh | Abeta rescue | MBNL1 CUG block | FUS yeast rescue | aSyn rescue
CCN(CC)c1ccc(N=Nc2ccc(S(=O)(=O)N(C)C)cc2)c(S(=O)(=O)NCC[n+]2ccccc2)c1 | -3.5% | x | x | x | x | x
CCCCc1ccccc1NC(=S)NC1CCCC1 | -5.9% | -9.8% | 7.08µM* | -3.0% | i | -5.2%
Cc1ccccc1C(=O)Oc1ccc2ccc(O)cc2c1 | 10.5% | 17.8µM* | i | -3.7% | i | -9.0%
CC1NC(=O)NC1CCCCCC(=O)Nc1ccc(F)c(Cl)c1 (configuration not stated) | -4.6% | -23.4% | i | x | i | -2.0%
COc1cccc(N2CCN(c3ncnc4c3nc3n4CCCCC3)CC2)c1 | -7.6% | 17.8µM* | i | x | u | x
C(=C\c1ccnc2ccccc12)/c1cccs1 | 5.2% | x | x | x | x | 0.3%
CCCN(C(=O)c1ccco1)c1nnc(-c2ccccc2C)s1 | 6.2% | 12.6µM* | i | 13.0% | i | -17.9%
COc1cc(C)c(CN2CCc3nnc(C(C)NC(=O)c4cc(F)ccc4F)n3CC2)cc1C (configuration not stated) | -3.3% | x | x | x | x | x
OC(c1ccccc1)(c1nc(-c2ccc3ccccc3c2)cs1)C(F)(F)F (configuration not stated) | -5.6% | -7.9% | i | x | i | 17.3%
CCN1C(=O)[C@H]2[C@@H](c3ccc(-c4ccc(Cl)c(Cl)c4)cc3)N[C@@](C)(C(=O)OC)[C@H]2C1=O | -2.2% | 20µM* | i | x | 31.6µM* | -8.8%
Cc1cccc(Cn2nnc3c(=O)[nH]c(C4CCCN(C(=O)c5ccc(C(C)(C)C)cc5)C4)nc32)c1 (configuration not stated) | -10.1% | 12.3% | i | x | 22.4µM* | x
CCn1c(-c2ccccc2F)nc2cc(NC(C)=O)cc(C(=O)N(C)Cc3c(C)nc4ccccn34)c21 | -4.6% | x | x | x | x | x
Cc1cccc(NC(=O)c2nc[nH]c2C(=O)N[C@@H](CC(C)C)C(=O)OC(C)(C)C)c1 | -2.0% | 24.1% | 6.31µM* | 4.7% | i | -2.4%
O=C(OCn1nnc2ccccc2c1=O)c1ccc(O)cc1 | 5.0% | 22.2%[9.22 µM] | i | -0.1% | i | u
O=C(c1cc(COc2ccc(F)cc2Cl)on1)N1CCN(C2CCCC2)CC1 | -0.2% | -3.3% | i | -6.2% | i | -6.3%
COc1ccc2c(CC(=O)Nc3nc(C)cs3)coc2c1 | 5.9% | 12.6µM* | i | 10.4% | i | -16.7%
O=C(CN1CCC(NC(=O)NC2CCCC2)CC1)Nc1ccc2c(c1)OCCO2 | x | x | x | x | i | x
COc1cc(C(=O)Nc2ccc(Cl)c(C(F)(F)F)c2)cc(OC)c1OC | 0.1% | 17.8µM* | i | x | i | u
